From the supplement of paper PMC12350171
Where a name gives a salt, the structure may show the parent alone. Unmarked numbers belong to inactive results.

Columns and labels:
Settings in all cases: 20 µM
[1] = test system: Salmonella enterica typhimurium; assay: growth AUC normalised to DMSO control (fraction of control); higher = less growth inhibition, active = hit call of the paper
How it was run: (§1)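 For the AUC endpoint, growth curves were integrated by the trapezoidal rule up to the exponential-to-stationary transition and normalised to DMSO controls on the same plate. The curves came from OD578 readings taken hourly for 24 h, in three biological replicates. Pathogens had been passaged anaerobically twice and inoculated at an OD578 of 0.01 into pre-reduced mGAM plates carrying 20 μM compound and 1% DMSO, sealed with breathable membranes. Medium for Haemophilus parainfluenzae also contained hemin and NAD.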

Shigella flexneri = assay: as above
How it was run: as §1

Vibrio cholerae = assay: as above
How it was run: as §1

[2] = test system: Yersinia pseudotuberculosis; assay: as above
How it was run: as §1

P. vulgatus RND KO = assay: growth AUC normalised to DMSO control (median) (fraction of control); higher = less growth inhibition, active = hit call of the paper
How it was run: (§2)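 For normalised area under the curve, growth curves were truncated at entry into stationary phase, integrated by the trapezoidal rule and divided against vehicle wells on the same plate. The curves came from strains passaged twice overnight without oxygen and then grown in mGAM in 96-well plates at a starting OD578 of 0.01. Each well held an approved-drug library compound at 20 μM with 1% DMSO, and OD578 was read hourly for 24 h in an anaerobic incubator. Values are medians of three biological replicates.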

P. vulgatus WT = assay: as above
How it was run: as §2

[3] = test system: S. enterica typhimurium WT; assay: as above
How it was run: as §2

[4] = test system: S. enterica typhimurium tolC KO; assay: as above
How it was run: as §2
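Throughout, for growth AUC normalised to DMSO control (median): active when median AUC fell below 0.1.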

Row | SMILES | growth AUC normalised to DMSO control [1] | growth AUC normalised to DMSO control (Shigella flexneri) | growth AUC normalised to DMSO control (Vibrio cholerae) | growth AUC normalised to DMSO control [2] | growth AUC normalised to DMSO control (P. vulgatus RND KO) | growth AUC normalised to DMSO control (P. vulgatus WT) | growth AUC normalised to DMSO control [3] | growth AUC normalised to DMSO control [4]
1 | CO/N=C(\C(=O)N[C@@H]1C(=O)N2C(C(=O)O)=C(COC(C)=O)CS[C@H]12)c1csc(N)n1 [Cefotaxime sodium salt] | 0.00568 (active) | 0.0409 (active) | 0.0691 (active) | 0.0555 (active) | 0.00835 (active) | 0.0141 (active) | 0.00974 (active) | 0.00366 (active)
2 | N[C@H]1CONC1=O [(S,-) Cycloserine] | 1.01 | 1.03 | 1.04 | 1.04 | 0.897 | 0.954 | 0.997 | 0.996
3 | NC(=O)c1cccnc1 [Nicotinamide] | 1.02 | 1.06 | 1.05 | 1.01 | 1.07 | 1.1 | 0.996 | 1.01
4 | Cc1cc2c(s1)Nc1ccccc1N=C2N1CCN(C)CC1 [Olanzapine] | 0.997 | 0.996 | 0.997 | 1.01 | 1.03 | 1.03 | 1.02 | 0.994
5 | CCC(C)n1ncn(-c2ccc(N3CCN(c4ccc(OCC5COC(Cn6cncn6)(c6ccc(Cl)cc6Cl)O5)cc4)CC3)cc2)c1=O (centres undefined) [Itraconazole] | 1.01 | 1.03 | 1.04 | 0.998 | 1.1 | 1.1 | 1.02 | 1
6 | CC(N)C12CC3CC(CC(C3)C1)C2 (centres undefined) [Rimantadine hydrochloride] | 0.99 | 0.987 | 0.985 | 0.869 | 0.978 | 0.983 | 0.996 | 0.989
7 | Clc1ccc2c(c1)C(N1CCNCC1)=Nc1ccccc1O2 [Amoxapine] | 0.988 | 1.01 | 0.8 (active) | 1.01 | 0.795 | 0.759 | 1.01 | 0.972
8 | C[N+](C)(CCOc1ccccc1)Cc1ccccc1.O=C([O-])c1cc2ccccc2cc1O [Bephenium hydroxynaphthoate] | 1.05 | 1.04 | 1.03 | 1.03 | 0.998 | 0.991 | 0.989 | 0.977
9 | CN(C)CCC(c1ccc(Cl)cc1)c1ccccn1 (centres undefined) [Chlorpheniramine maleate] | 0.987 | 0.94 | 0.972 | 0.956 | 0.994 | 0.987 | 0.994 | 0.996
10 | C[C@@H]1CCC[C@H](C)N1NC(=O)c1ccc(Cl)c(S(N)(=O)=O)c1 [Clopamide] | 0.976 | 0.97 | 0.982 | 0.992 | 1 | 0.981 | 1.01 | 0.988
11 | CCCSc1ccc2[nH]c(NC(=O)OC)nc2c1 [Albendazole] | 1 | 1.03 | 0.99 | 0.993 | 1.03 | 1.07 | 0.999 | 1
12 | COc1cc(C(=O)NCc2ccc(OCCN(C)C)cc2)cc(OC)c1OC [Trimethobenzamide hydrochloride] | 1.02 | 1.01 | 1.05 | 1.02 | 1.02 | 1.05 | 0.999 | 1.01
13 | CC(=O)O[C@]1(C(C)=O)CC[C@H]2[C@@H]3C=C(C)C4=CC(=O)CC[C@]4(C)[C@H]3CC[C@@]21C [Megestrol acetate] | 1.02 | 1.12 | 1.1 | 1.05 | 0.992 | 0.999 | 1.01 | 0.931
14 | CC(CCc1ccccc1)NCC(O)c1ccc(O)c(C(N)=O)c1 (centres undefined) [Labetalol hydrochloride] | 0.969 | 0.945 | 0.972 | 0.988 | 1 | 0.988 | 0.99 | 0.986
15 | CCN(CC)C(=O)c1ccc(O)c(OC)c1 [Ethamivan] | 0.981 | 1.03 | 1.03 | 1 | 1.04 | 1.06 | 1.01 | 1.01
16 | CCOC(=O)C1=C(COCCN)NC(C)=C(C(=O)OC)C1c1ccccc1Cl (centres undefined) [Amlodipine] | 0.997 | 0.99 | 0.985 | 1.01 | 1.02 | 1.02 | 1.02 | 1.01
17 | Cc1c(NC(C)C)c(=O)n(-c2ccccc2)n1C [Isopyrin hydrochloride] | 1.02 | 1.01 | 1.02 | 0.982 | 1.02 | 1.06 | 1 | 1.01
18 | N=C(N)N/N=C/c1c(Cl)cccc1Cl [Guanabenz acetate] | 0.936 (active) | 0.998 | 1.03 | 0.973 | 0.983 | 0.98 | 0.946 | 0.967
19 | CC(=O)[C@H]1CC[C@H]2[C@@H]3CC=C4C[C@@H](O)CC[C@]4(C)[C@H]3CC[C@]12C [Pregnenolone] | 1 | 0.985 | 0.996 | 1 | 1.02 | 1.02 | 0.993 | 0.954
20 | CC[N+](C)(C)c1cccc(O)c1 [Edrophonium chloride] | 1.01 | 1 | 1.02 | 0.964 | 1.02 | 1.02 | 1.01 | 0.992
21 | CCN(CC)CCOCCOC(=O)C1(c2ccccc2)CCCC1 [Carbetapentane citrate] | 0.995 | 1 | 1 | 1 | 1.01 | 1.01 | 0.995 | 0.992
22 | O=C(NCCNCC(O)COc1ccc(O)cc1)N1CCOCC1 (centres undefined) [Xamoterol hemifumarate] | 0.969 | 0.945 | 0.98 | 0.993 | 0.991 | 0.982 | 1.01 | 0.99
23 | COc1ccccc1N1CCN(CC(O)COc2cccc3ccccc23)CC1 (centres undefined) [Naftopidil dihydrochloride] | 1.01 | 1 | 0.894 | 0.991 | 0.933 | 0.971 | 1.01 | 0.914
24 | CN1C2CCCC1CC(NC(=O)c1nn(C)c3ccccc13)C2 (centres undefined) [Granisetron] | 1 | 1.02 | 1.01 | 1 | 1 | 0.987 | 0.982 | 1
25 | CC(C)NCC(O)c1ccc(O)c(O)c1 (single isomer, unassigned; (+)) [(+) Isoproterenol-(+)-bitartrate salt] | 1.02 | 1.02 | 1.03 | 0.913 | 1.01 | 1.03 | 1.01 | 0.984
26 | CC(C(=O)O)c1ccc(N2Cc3ccccc3C2=O)cc1 (centres undefined) [Indoprofen] | 0.992 | 1.01 | 1.03 | 1.01 | 0.975 | 0.971 | 0.993 | 0.997
27 | O=C(O)c1cn(-c2ccc(F)cc2)c2cc(N3CCNCC3)c(F)cc2c1=O [Sarafloxacin] | 0.0114 (active) | 0.0236 (active) | 0.0367 (active) | 0.0409 (active) | 0.0128 (active) | 0.0174 (active) | 0.00503 (active) | 0.0079 (active)
28 | CCC(=O)O[C@]1(C(=O)SCF)[C@H](C)C[C@H]2[C@@H]3C[C@H](F)C4=CC(=O)C=C[C@]4(C)[C@@]3(F)[C@@H](O)C[C@@]21C [Fluticasone propionate] | 0.996 | 1.01 | 1 | 1 | 0.998 | 0.988 | 0.993 | 0.998
